# Measured values reported in PubChem BioAssay.
# Active and inactive are the calls of the source.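 The calls were made as follows, unless noted: active = compound that reduces growth-factor-driven endothelial tube area in a mixed cell culture, no cutoff stated; inactive = the rest.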
# Assays:
# [1] = stimulators of nuclear beta-catenin in C2C12, primary screen, imaging, WNT3A-conditioned medium, mouse C2C12, NPC library (AID 1117326; in the data active = nuclear beta-catenin stimulation mostly above about 4.2%, no sharp cut-off; inactive = mostly below about 10%; also: reference of the scale not given here); conditions: stronger effect = higher value
# [2] = stimulators of insulin release from INS-1E, primary screen, cell-based, 5 mM glucose, NPC library (AID 1117329;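 active = compound raises insulin release from rat beta cells at 5 mM glucose, no numeric limit stated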; also: reference of the scale not given here); conditions: rat INS-1E insulin secretion, at 10 µM, stronger effect = higher value
# [3] = growth inhibition of GSK3B-pretreated HCT116 cells – cell-based, CellTiter-Glo, 0.2 to 20 µM (AID 1117336;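 active = compounds lowering colon cancer cell viability after pretreatment blocking the GSK3B kinase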); conditions: HCT116 viability after GSK3B inhibitor, at 20 µM, stronger effect = higher value
# [4] = inhibition of endothelial tube formation, primary screen, imaging, VEGF stimulated, CD31 staining, tube area, NPC library (AID 1117340); conditions: VEGF-stimulated ADSC/ECFC co-culture, at 10 µM, stronger effect = higher value
# [5] = glucagon-like peptide 1 release enhancers, primary assay, NCI-H716 cell line, NPC library (AID 1117341;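 active = compound raises GLP1 secretion from the human gut endocrine cells, with no numeric limit stated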; also: reference of the scale not given here); conditions: NCI-H716 cells, at 10 µM, stronger effect = higher value
# [6] = HCT116 colon cancer cell growth inhibition, primary screen, CellTiter-Glo luminescence, NPC library (AID 1117342;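 active = compounds that lower survival of HCT116 colon cancer cells in the luminescence readout, no numeric limit stated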); conditions: at 20 µM (top of the series)
# [7] = CellTiter-Glo luminescent readout of SW480 viability loss, NPC library primary (AID 1117343;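 active = compounds that lower viability of the colon cancer cells in the luminescence readout, with no numeric limit stated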); conditions: CellTiter-Glo luminescence; at 20 µM (top of the series)
# [8] = decreased DLD-1 cellular survival, CellTiter-Glo luminescent readout, NPC compound collection, primary HTS (AID 1117346;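 active = compounds that lower survival of DLD-1 colon cancer cells in the luminescence readout, no cutoff given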); conditions: DLD-1 viability, CellTiter-Glo luminescence; at 20 µM (top of the series)
Compound,nuclear beta-catenin stimulation ([1]; at 10 µM),"nuclear beta-catenin stimulation ([1]; stimulation, at 2 µM) [%]",insulin secretion stimulation [2],viability decrease [3],tube area decrease [4],GLP1 secretion stimulation [5],inhibition of viability [6],viability decrease (inhibition) [7],viability decrease (inhibition) [8]
C=Cc1ccccc1,-2.1% (inactive),-0.8,3.5% (inactive),-5% (inactive),-9.4% (inactive),-1.4% (inactive),6.9% (inactive),0.4% (inactive),1.7% (inactive)
c1ccc2c(c1)CCc1ccccc1N2,0.8% (inactive),2.8,0.55% (inactive),8.3% (inactive),-22.5% (inactive),2% (inactive),-2.9% (inactive),-16.7% (inactive),-6.2% (inactive)
O=C1NC2CCCCN2C12CCN(CCCN1c3ccccc3CCc3ccc(Cl)cc31)CC2 (configuration not stated),13.1% (inactive),0.1,3.85% (inactive),108% (active),89.4% (active),13.3% (inactive),112% (active),128% (active),101% (active)
CCCCCCCCCCCCCC(=O)OC(C)C,1.2% (inactive),-0.6,0.9% (inactive),-8.2% (inactive),-9.5% (inactive),-0.1% (inactive),8.25% (inactive),7.7% (inactive),24.3% (inactive)
COc1ccc(C(=O)N2CCN(CC(=O)N3CCOCC3)CC2)cc1,0.8% (inactive),5.2,3.1% (inactive),6.4% (inactive),2.1% (inactive),0.6% (inactive),4.3% (inactive),-11.3% (inactive),3.3% (inactive)
CCC(C(=O)OCCN(CC)CC)c1ccccc1 (configuration not stated),1.2% (inactive),-0.6,1.3% (inactive),-8.4% (inactive),-11.9% (inactive),-2.1% (inactive),-0.3% (inactive),4.5% (active),-11.1% (inactive)
COc1cc([C@@H]2c3cc4c(cc3[C@@H](O[C@@H]3O[C@@H]5CO[C@@H](C)O[C@@H]5[C@H](O)[C@@H]3O)[C@H]3COC(=O)[C@H]23)OCO4)cc(OC)c1O,44.6% (active),18.8,1.2% (inactive),21.9% (inactive),104% (active),0.6% (inactive),53.9% (active),73.1% (active),49.6% (inactive)
CCN(CC)CCNC(=O)COc1ccc(Cl)cc1,-2.4% (inactive),-0.4,0.9% (inactive),-9.5% (inactive),-3.5% (inactive),-4.5% (inactive),22.7% (inactive),34.2% (inactive),0.6% (inactive)
